SMILES strings stand for the structures. In all, about 3,600 compounds were measured (“viability index relative to DMSO control”: median about 0.81, lowest 2% from about 0.13 on). The sample as a whole holds a higher share of the lowest values than the screen did.
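Also: Saponin-lysis sexual stage assay in serum-free medium: MitoTracker Red CMXRos staining plus saponin, high-content imaging, particle count per well divided by plate mean of DMSO wells.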

The subject of the assay is Plasmodium falciparum NF54 stage V gametocytes. Kind of assay: viability index relative to DMSO control (fraction); higher = less gametocyte killing. As to conditions: 1.25 µM, incubation time: 72 h.
On to `N#Cc1c(-c2ccccc2)cc(N2CCN(C3CCCCC3)CC2)n2c1nc1ccccc12`, for which the viability index amounted to 0.822.

`O=C(Nc1nc(-c2ccccn2)cs1)c1ccc(Oc2ccc(C(=O)Nc3nc(-c4ccccn4)cs3)cc2)cc1` yielded a viability index of 0.00826.

The molecule `O=C(C1CCN(c2nnnn2-c2ccccc2)CC1)N1CCc2ccccc2C1` yielded a viability index of 0.826.

`CCC(CC)=NNC(=O)C(=O)NC1CCCCC1` returned a viability index of 1.13.

Consider `CCOC(=O)c1sc(Nc2c(Cl)cc(S(N)(=O)=O)cc2Cl)nc1C`, for which the viability index was determined as 0.886.

In the case of `CC(C)CN1C(=O)c2ccccc2C(C(=O)Nc2ccc(F)c(Cl)c2)C1c1cccs1` (stereo not drawn), the viability index came out at 0.237.

Turning to `S=C(NN=CC=NNC(=S)Nc1ccccc1)Nc1ccccc1`, the viability index turned out to be 0.104.

On to `CN(C)CCNc1c2c(nc3ccccc13)CCC2`, for which the viability index was determined as 0.953.

`Cc1ccc(N2C(N)=NC(N)=NC2(C)C)cc1` showed a viability index of 0.985.

With `COc1cc(Cl)c(C)cc1NC(=O)C1c2ccccc2C(=O)N(CC(C)C)C1c1cccs1` (stereo not drawn), the viability index is 0.398.

The molecule `Cc1cc(C)cc(NC2=C(N)C(=O)c3ccccc3C2=O)c1` came in with a viability index of 0.707.

In turn, `CC(C)(C)CC(C)(C)c1ccc(O)c(CN2CCN(CCC#N)CC2)c1` showed a viability index of 0.735.

Molecule `Cc1ccc(-c2noc(C3CCN(C(=O)Nc4ccc(C#N)cc4)CC3)n2)o1` returned a viability index of 0.957.

`Cc1cc(C)nc(Nc2nc(C)c3cc(C)c(C)cc3n2)n1` yielded a viability index of 0.196.

Molecule `CC(=O)N(C1=C(N2CCOCC2)C(=O)c2ccccc2C1=O)c1ccc(I)cc1` showed a viability index of 0.14.

Take `Fc1ccc(CSc2nc3cccnc3[nH]2)cc1`: the viability index is 1.24.

In turn, `O=C(Nc1ccc(-c2nc3ccccc3[nH]2)cc1)c1cccc(C(=O)Nc2ccc(-c3nc4ccccc4[nH]3)cc2)n1` yielded a viability index of 0.0331.

`CCOc1cc([N+](=O)[O-])cc(C=Nc2cccc(NC(=O)c3ccco3)c2)c1O` showed a viability index of 0.989.

`COc1cc(Nc2cncc(-c3ccc(C(N)=O)cc3)n2)cc(OC)c1OC` gave a viability index of 0.0179.

Molecule `O=[N+]([O-])c1ccc2nc(Nc3ccc(Cl)c(Cl)c3)c(Nc3ccc(Cl)c(Cl)c3)nc2c1` displayed a viability index of 0.0962.

`COC(=O)c1c(NC(=O)c2ccc(S(=O)(=O)N3CCOCC3)cc2)sc2c1CCN(C(C)=O)C2`: the viability index was determined as 0.76.

In turn, `COc1ccc(C(OCCS(=O)(=O)CCO)(c2ccccc2)c2ccc(OC)cc2)cc1` displayed a viability index of 0.0248.

As to `CCOC(=O)c1ccc2nc3c(nc2c1)C(=O)c1ccccc1C3=O`, the viability index turned out to be 0.359.

The molecule `CN(C)CCCNc1cc(-c2ccccc2)nc2ccccc12` had a viability index of 0.913.

`CC(C=NNC(N)=S)=NNC(N)=S`: the viability index was found to be 0.131.

In the case of `CCC(=O)NC(c1ccccc1Cl)c1cc(Cl)c2cccnc2c1O` (stereo not drawn), the viability index was found to be 0.86.

With `CCOc1ccccc1NC(=O)Cn1c(=O)n(Cc2ccccc2)c(=O)c2c(C)c(C(=O)N(C)C)sc21`, the viability index was 0.83.

On to `O=[N+]([O-])c1ccc(N2CCN(C(=S)Nc3ccccc3)CC2)cc1`, for which the viability index was 0.967.

On to `CC(=O)N(C1=C(N2CCCC2)C(=O)c2ccccc2C1=O)c1ccc(F)cc1`, for which the viability index is 1.

`COc1ccc(Nc2nc(N3CCCC3)c3ccccc3n2)cc1` came in with a viability index of 0.74.

Turning to `COc1cc2c(-c3cc(Br)ccc3O)nc3c(c(Cc4ccccc4)nn3-c3ccccc3)c2cc1OC`, the viability index was 0.595.

The molecule `Cc1c(CN2CCC(N3CCC(C(=O)NC4CC4)CC3)CC2)[nH]c2c(Cl)cccc12` showed a viability index of 0.865.

As to `O=[N+]([O-])c1cccc(Cl)c1N1CCN(S(=O)(=O)Cc2ccccc2)CC1`, the viability index is 1.

With `O=C(O)c1ccc(S(=O)(=O)c2ccc3c(c2)C(=O)N(c2ccc(Sc4ccc([N+](=O)[O-])cc4)cc2)C3=O)cc1`, the viability index amounted to 0.887.

Molecule `COc1ccccc1NC1=CC(=NS(=O)(=O)c2ccccc2)c2ccccc2C1=O` registered a viability index of 0.247.

Turning to `Cc1oc2c(c1C(=O)NCCCn1ccnc1)C(=O)c1ccccc1C2=O`, the viability index was determined as 0.0826.

For `O=C(Nc1ccc(-n2cnnn2)cc1)C1CCN(Cc2cc3ccccc3o2)CC1`, the viability index stood at 0.942.

In the case of `COc1cc2nc(N3CCN(c4nc(N)c5cc(OC)c(OC)cc5n4)CC3)nc(N)c2cc1OC`, the viability index stood at 0.0192.

For `Oc1ccc(-c2cncnc2)cc1CNC1CCN(Cc2ccccc2)CC1`, the viability index stood at 1.

The molecule `CCOc1ccc2[nH]c(=O)c(CN(CCCN3CCOCC3)C(=S)NCCCN(CC)CC)cc2c1` gave a viability index of 0.814.

As to `CC(Cc1ccsc1)Nc1nc2nonc2nc1N(C)C` (stereo not drawn), the viability index came to 0.853.

In the case of `O=[N+]([O-])c1cc(C(F)(F)F)cc([N+](=O)[O-])c1Sc1cccc2cccnc12`, the viability index turned out to be 0.0789.

In the case of `COc1cc2c(cc1OC)C(COc1ccc(F)cc1)N(C(=O)c1ccc(OC(C)C)cc1)CC2` (stereo not drawn), the viability index was found to be 0.66.

The molecule `O=C(c1ccc([N+](=O)[O-])cc1)c1ccc(Cl)c(Cl)c1` returned a viability index of 0.574.

As to `Cn1c(=O)c(Cl)c2c3c(c(Cl)ccc31)C(=O)c1ccccc1-2`, the viability index was found to be 0.0761.

The molecule `Cc1cc(C)n(-c2ncc(-c3ccc([N+](=O)[O-])cc3)cn2)n1` displayed a viability index of 1.02.

`COc1ccccc1/C=C/CN1CCN(c2ccccn2)CC1` showed a viability index of 1.15.

`O=[N+]([O-])c1ccc(N2CCCN(C(=S)Nc3ccccc3)CC2)nc1` had a viability index of 0.0788.

For the molecule `CCCCCOC(=O)C1=C(C)NC2=C(C(=O)CC(C)(C)C2)C1c1ccncc1` (stereo not drawn), the viability index came out at 0.891.

The molecule `Cc1ccnc(Nc2nc(-c3c(C)nc4sccn34)cs2)c1` displayed a viability index of 0.822.

`CNC(=O)c1nn(C)c2c1CC(NCC1CCCCC1)CC2` (stereo not drawn) yielded a viability index of 0.702.

Take `CCOc1ccc2nc3cc(NCc4ccco4)ccc3c(N)c2c1`: the viability index was determined as 0.775.

`COc1ccc(NC(=O)C2c3ccccc3C(=O)N(CC(C)C)C2c2cccs2)cc1Cl` (stereo not drawn) came in with a viability index of 0.104.

As for `Cc1oc2c(c1C(=O)NC1CCS(=O)(=O)C1)C(=O)c1ccccc1C2=O` (stereo not drawn), the viability index stood at 0.0502.

On to `CCCNC1=C(N(C(C)=O)c2cccc(F)c2)C(=O)c2ccccc2C1=O`, for which the viability index was determined as 0.0245.

With `Cc1ccc(NC(=O)c2ccc(NCCCN3CCCCCC3)c([N+](=O)[O-])c2)cc1F`, the viability index was determined as 1.51.

With `CCN1CCC(NC2CCCc3c2[nH]c2ccc([N+](=O)[O-])cc32)CC1` (stereo not drawn), the viability index stood at 1.07.

The molecule `Cc1oc2c(c1C(=O)N1CCC(C)CC1)C(=O)c1ccccc1C2=O` registered a viability index of 0.587.

Molecule `c1ccc2nc3c(nnc4ccccc43)nc2c1` came in with a viability index of 0.092.

Turning to `CC(=O)N(Cc1ccc(F)cc1)C1=C(NCCc2ccccc2)C(=O)c2ccccc2C1=O`, the viability index turned out to be 0.0184.

As for `O=S(=O)(NCCNc1ncnc2scc(-c3ccccc3)c12)c1ccc(Cl)c(Cl)c1`, the viability index stood at 0.554.

`O=C(CN(CCN1CCOCC1)S(=O)(=O)c1ccccn1)N1CCN(C(c2ccccc2)c2ccccc2)CC1` came in with a viability index of 0.637.

Consider `Cc1cc(Nc2cccc([N+](=O)[O-])c2)nc2cc(O)ccc12`, for which the viability index was 0.819.

In turn, `CC1=C(C(=O)OC2CCCCC2)C(c2ccc(F)c(F)c2)C2=C(CCCC2=O)N1` (stereo not drawn) gave a viability index of 0.855.

On to `CCN(CC)c1ccc(C=NNC(=O)c2ccc(Nc3nc(-c4ccccc4)cs3)cc2)c(O)c1`, for which the viability index turned out to be 0.675.

In turn, `CCOC(=O)c1ccc(N(C(=O)Cc2c[nH]c3ccccc23)C(C(=O)NC2CCCCC2)c2cccc(OC)c2OC)cc1` (stereo not drawn) registered a viability index of 0.849.

Turning to `O=C(Nc1ccc(-c2nnc(-c3ccc(NC(=O)c4ccccc4[N+](=O)[O-])cc3)o2)cc1)c1ccccc1[N+](=O)[O-]`, the viability index was determined as 0.756.

`CC(=NNC(N)=S)C(C)=NNC(N)=S` gave a viability index of 0.27.

`CCCN(CCC)CC(O)COc1ccccc1C(=O)Nc1ccccc1` (stereo not drawn) showed a viability index of 0.65.

The molecule `O=C(Cc1ccc(Cl)cc1)NNS(=O)(=O)c1ccc([N+](=O)[O-])cc1` showed a viability index of 0.939.

As to `CCN(CC)c1ccc(N=Cc2ccc(Sc3nc4ccccc4s3)o2)cc1`, the viability index stood at 1.17.

Molecule `Cc1ccc(OCCCCN2CCOCC2)c([N+](=O)[O-])c1` yielded a viability index of 0.798.

With `Cc1n(C)c2ccccc2[n+]1CC(=O)c1ccccc1`, the viability index was 0.785.

Molecule `OC1CCCCC1C1(NC(=S)Nc2ccccc2)CCCCC1` (stereo not drawn) came in with a viability index of 1.08.

For the molecule `C[n+]1ccccc1C=Cc1cc(Br)ccc1O`, the viability index was determined as 0.819.

The molecule `Cc1cccc(CCNc2cc(C)nc3ncnn23)c1` had a viability index of 0.982.

As to `Brc1ccc2[nH]c3nc4ccccc4nc3c2c1`, the viability index was found to be 0.699.

Consider `O=C(Nc1ccc2nc3n(c(=O)c2c1)CCCCC3)C(=O)N1CCN(c2cccc(Cl)c2)CC1`, for which the viability index is 0.432.

The molecule `COc1cccc(CNC(=O)Cn2ncc3c(=O)oc4ccc(C)cc4c32)c1` had a viability index of 0.843.

`CN1CCC(CCNCc2ccc(OCC(O)CN(C)Cc3ccccc3)cc2)CC1` (stereo not drawn) displayed a viability index of 0.856.

`NC1=NC(c2ccccc2)N(c2ccccc2)C(N)=N1` (stereo not drawn): the viability index worked out at 1.12.

`CN(C)c1ccc(C=C2SC(=Nc3ccc(O)cc3)NC2=O)cc1` had a viability index of 0.727.

In turn, `CC1CCc2c(sc(NC(=O)c3ccccc3F)c2C(=O)NCc2ccccc2)C1` (stereo not drawn) returned a viability index of 1.42.

The molecule `O=[N+]([O-])c1ccc(C=NNc2nc(Nc3ccccc3)nc(Nc3ccccc3)n2)o1` had a viability index of 0.0664.

Consider `COC1=C(Nc2cccc(C(F)(F)F)c2)C(=O)c2ccccc2C1=O`, for which the viability index was found to be 0.606.

For the molecule `O=C(C=Cc1ccccc1)Nc1ccc(-c2nc3cc(NC(=O)C=Cc4ccccc4)ccc3[nH]2)cc1`, the viability index stood at 0.11.

As for `COc1cc(C(=O)Nc2nnc(-c3ccccc3)o2)cc(OC)c1OC`, the viability index was found to be 0.81.

`CC(=O)c1ccc(N2CCN(Cc3cc(-c4ccnc5cc(Cl)ccc45)ccc3O)CC2)cc1`: the viability index amounted to 0.433.

`COc1ccc(NC(=O)C2c3ccccc3C(=O)N(CC(C)C)C2c2cccs2)cc1OC` (stereo not drawn) returned a viability index of 0.0723.

Molecule `C=CCSc1nnc2c(n1)[nH]c1ccc(OCC)cc12` came in with a viability index of 0.656.

Molecule `Cc1cc(N2CCCCC2)nc2ccc(NC(=O)c3cccc([N+](=O)[O-])c3)cc12` yielded a viability index of 0.787.

The molecule `CC(=O)N(C1=C(N2CCCCC2)C(=O)c2ccccc2C1=O)c1cccc(Cl)c1` displayed a viability index of 0.144.

On to `C(=NNc1nc2ccccc2[nH]1)c1c[nH]c2ccccc12`, for which the viability index is 0.558.

`c1ccc(Nc2nc(-c3ccccn3)cs2)nc1`: the viability index came out at 0.0653.

The molecule `CC(=O)NC1=NN(C(C)=O)C(c2ccc(Br)cc2)S1` (stereo not drawn) yielded a viability index of 0.944.

`Oc1cccc(Nc2nc(NCc3ccco3)c3ccccc3n2)c1`: the viability index came to 0.595.

`CSc1ccc(C=CC(=O)NC(=O)c2ccccc2O)cc1`: the viability index turned out to be 0.661.

In turn, `CCOC(=O)c1ccc(N(C(=O)Cc2c[nH]c3ccccc23)C(C(=O)NC2CCCCC2)c2cccnc2)cc1` (stereo not drawn) showed a viability index of 0.513.

Consider `COCCCNC(=O)C=Cc1ccc(C(C)C)cc1`, for which the viability index came to 0.976.

`O=C(C[n+]1cc(-c2ccc(F)cc2)n2c1CCC2)Nc1ccc(Cl)cc1` registered a viability index of 1.44.

On to `COc1ccc(-c2cc(C3CCN(c4nc(N)c5cc(OC)c(OC)cc5n4)CC3)n[nH]2)cc1OC`, for which the viability index worked out at 1.17.

For the molecule `Cc1nonc1C(=O)NN=Cc1ccc([N+](=O)[O-])o1`, the viability index turned out to be 0.871.

Take `Cc1oc2c(c1C(=O)NCC1CCCO1)C(=O)c1ccccc1C2=O` (stereo not drawn): the viability index came out at 0.195.

For `COc1ccc(-c2cnnc(NN=Cc3ccc([N+](=O)[O-])o3)n2)cc1`, the viability index stood at 0.0154.

In turn, `CCSC(Cl)=C(NC(=O)c1ccccc1)[P+](c1ccccc1)(c1ccccc1)c1ccccc1` showed a viability index of 0.0362.

Molecule `Cc1nc2c(C)cccc2c(O)c1CC=C(Cl)Cl` displayed a viability index of 0.759.

On to `Cc1[nH]c2ccccc2c1C=Cc1cc[n+](C)cc1`, for which the viability index turned out to be 1.08.

`O=C1C(Sc2nc[nH]n2)=CC(=NS(=O)(=O)c2cccs2)c2ccccc21` gave a viability index of 0.707.

(Values after the supplement of paper PMC4723716.)
